# According to PubChem BioAssay AID493036 (Sanford-Burnham Center for Chemical Genomics, 2011):
# Among all 330,000 compounds or so, about 560 (0.17%) were called active.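 How the source made its calls: active means activation at or above 40% of the spot to cytoplasm intensity ratio, with at least 20 cells analyzed; inconclusive means wells under 20 cells, flagged as cytotoxic or low count; inactive means the rest.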 What follows is part of a selection rich in actives, with near analogues and random picks from the rest.
# Tests used:
# [1] = agonists of human NTR1, primary screen, imaging, U2OS cells, beta-arrestin-GFP, high content (AID 493036); details: NTR1-U2OS beta-arrestin-GFP spot imaging, agonist mode; measured here: cell count, cytotoxicity flag; at 20 µM;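 on activation: 0% = DMSO without peptide and 100% = 100 nM NTR1 peptide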
# [2] = target: Neurotensin receptor type 1 (Homo sapiens) (UniProt P30989); experiment: as above; details: NTR1-U2OS beta-arrestin-GFP spot imaging, agonist mode; at 20 µM; stronger effect = higher value
# Neurotensin receptor type 1 (Homo sapiens), sequence (P30989 whole entry, looked up): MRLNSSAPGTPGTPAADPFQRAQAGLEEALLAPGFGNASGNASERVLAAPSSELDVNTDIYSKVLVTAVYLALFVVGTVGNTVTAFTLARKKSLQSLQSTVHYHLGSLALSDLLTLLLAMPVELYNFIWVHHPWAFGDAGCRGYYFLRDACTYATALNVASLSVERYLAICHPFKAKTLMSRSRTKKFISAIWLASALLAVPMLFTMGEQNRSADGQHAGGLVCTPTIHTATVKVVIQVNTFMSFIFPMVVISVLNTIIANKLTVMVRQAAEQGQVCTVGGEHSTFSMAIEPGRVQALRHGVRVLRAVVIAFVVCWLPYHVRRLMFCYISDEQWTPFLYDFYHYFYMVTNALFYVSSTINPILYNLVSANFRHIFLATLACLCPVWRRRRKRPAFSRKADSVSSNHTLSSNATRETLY
SMILES,cell count [1],activation [2]
COc1ccc(OC)c(S(=O)(=O)NCCC(C)C)c1,90 cells,-0.7% (inactive)
CC(C)Cn1c(N)c(C(=O)NCc2cccs2)c2nc3ccccc3nc21,78 cells,41.7% (active)
CC1=NNC(=O)C1CCC(=O)N/N=C\c1cccc(Cl)c1 (stereo not drawn),94 cells,-1% (inactive)
CCCS(=O)(=O)N1CCC(C(=O)NCCc2ccc(OC)c(OC)c2)CC1,46 cells,-0.4% (inactive)
CC(C)(C)C(=O)Nc1ccc(C(=O)N/N=C/c2ccccc2OC(=O)c2ccc(Cl)cc2Cl)cc1,48 cells,0.7% (inactive)
COc1ccc(S(=O)(=O)N2CCCCC2)cc1NC(=O)COc1ccccc1,55 cells,2.1% (inactive)
CC1(C)CC(=O)C=C(N2CCOCC2)C1,46 cells,0.2% (inactive)
CCCNC(=O)COc1coc(CN2CCN(Cc3ccccc3)CC2)cc1=O,51 cells,0.5% (inactive)
Cc1cccc(-n2c(SCC(N)=O)nc3c(c2=O)C2(CCCCC2)Cc2ccccc2-3)c1,62 cells,49.9% (active)
O=C(CCc1ccc(S(=O)(=O)N2CCOCC2)cc1)Nc1ccc2ccccc2c1,90 cells,1.8% (inactive)
CCCCNc1c(-c2cccc(Sc3ccc(OC)cc3)c2)nc2ccccn12,60 cells,42.5% (active)
CC(C)(C)OC(=O)N1CCC(NC(=O)c2[nH]cnc2C(=O)N[C@@H](Cc2ccccc2)C(=O)OCc2ccccc2)CC1,74 cells,47.8% (active)
CC(C)C(C)(C#N)NC(=O)CSc1nc2scc(-c3ccccc3)c2c(=O)[nH]1 (stereo not drawn),65 cells,6.5% (inactive)
CCOC(=O)c1cnc(SCC(=O)Nc2ccccc2C(=O)OC)nc1N,88 cells,-1.8% (inactive)
CCOC(=O)Cn1c(=O)n(Cc2ccc(OC)cc2)c(=O)c2cccnc21,62 cells,-0.6% (inactive)
CCOC(=O)/C(=C\c1ccc([N+](=O)[O-])cc1)C(=O)c1cc(C(C)=O)c(Nc2ccccc2)s1,50 cells,49.8% (active)
CN(C(=O)c1cccc(NC(=O)C2CCN(C(=O)OC(C)(C)C)CC2)c1)C1CCC1,52 cells,-0.7% (inactive)
CC(=O)Nc1cccc(OCC(=O)/C=C2\N(C)c3ccccc3C2(C)C)c1,29 cells,0.8% (inactive)
O=C(O)c1cccc(NC(=O)c2cc(-c3cccc(Cl)c3)nc3ccccc23)c1,44 cells,1.2% (inactive)
CC(C)c1ccc(OCC(O)Cn2cnc3ccccc32)cc1 (stereo not drawn),46 cells,0.1% (inactive)
COCC(C)n1c(C)cc(C(=O)CSc2cc(C)c3ccccc3n2)c1C (stereo not drawn),54 cells,5% (inactive)
CCN(CC(=O)Nc1ccc(OC)cc1)C(=O)c1ccc(=O)n(Cc2ccccc2)n1,54 cells,-0.5% (inactive)
O=C(c1cc(Cl)cc(Cl)c1)N1CCC(=O)N(C(COCc2ccccc2)Cc2ccccc2)CC1 (stereo not drawn),76 cells,8.8% (inactive)

SMILES,cell count [1],activation [2]
O=C(N/N=C/c1ccccn1)c1cccc(NC(=O)c2ccc(Cl)cc2)c1,56 cells,2.8% (inactive)
COc1ccc(C)cc1S(=O)(=O)Nc1cc2c3c(c1)CCC(=O)N3CCC2,52 cells,-1.6% (inactive)
Nc1c(-c2ccc(F)cc2)cnc2ncnn12,91 cells,-0.2% (inactive)
CCC1(CC)Cc2ccccc2-c2nc(CCl)[nH]c(=O)c21,60 cells,61.8% (active)
CC(=O)c1cnn(-c2cc(Oc3ccc(F)cc3)ncn2)c1C,34 cells,-1.1% (inactive)
O=C(Nc1nnc(S(=O)(=O)N2CCCCCC2)s1)c1cccc(Br)c1,53 cells,5% (inactive)
O=C(NCc1ccco1)c1cnn2c(C(F)(F)F)cc(-c3ccco3)nc12,40 cells,8.2% (inactive)
CC1=C(C(N)=O)C(c2ccc(Br)cc2)n2ncnc2N1 (stereo not drawn),82 cells,-1.6% (inactive)
CCO[C@H]1OC(C(=O)NCc2ccccc2)=C[C@@H](c2coc3ccccc3c2=O)[C@@H]1CCCO,79 cells,0.3% (inactive)
Clc1cccc(Cl)c1Cn1nnc(-c2cccs2)n1,79 cells,4.8% (inactive)
COc1cc(/C=C2/C(=O)ON=C2C)ccc1OCc1ccccc1F,36 cells,73.4% (active)
O=C(NC(=S)NC1CCS(=O)(=O)C1)c1cccc([N+](=O)[O-])c1 (stereo not drawn),51 cells,-0.4% (inactive)
Cc1cc(N(C)C)cc(C)[n+]1[O-],38 cells,0.3% (inactive)
CCCCNc1c(-c2ccc(OC)c(Sc3ccc(OC)cc3)c2)nc2ccc(Cl)cn12,52 cells,3.2% (inactive)
Cc1cc(C)cc(N(CC(=O)N2CC=C(c3ccccc3)CC2)S(=O)(=O)c2c(C)noc2C)c1,52 cells,3.3% (inactive)
Cc1ccc(Nc2nc(-c3ccc(O)cc3O)cs2)nc1,37 cells,18.9% (inactive)
O=C1CCC(CCC(=O)N2CCCC(C(=O)c3ccc(Cl)cc3)C2)=NN1 (stereo not drawn),70 cells,-0.5% (inactive)
Cc1ccccc1OCc1nnc(SCC(=O)N2c3ccccc3Sc3ccc(Cl)cc32)o1,65 cells,4.7% (inactive)
CCOC(=O)c1c(CN2CCOCC2)n(-c2ccccc2)c2ccc(O)cc12,70 cells,2.7% (inactive)
CCn1cc(/C=C(\NC(=O)c2ccc(C)cc2)C(=O)NCCN2CCOCC2)c2ccccc21,75 cells,1.6% (inactive)
Cc1ccc(-n2c(SCC(=O)NCc3ccc4c(c3)OCO4)nnc2-c2cccnc2)c(C)c1,50 cells,-0.8% (inactive)
O=C(Nc1ccc2c(c1)CCC2)c1ccc(Br)s1,65 cells,4.4% (inactive)
Cc1ccccc1C(=O)N1CCC(C(=O)Oc2ccc(C#N)cc2)CC1,77 cells,0.9% (inactive)

SMILES,cell count [1],activation [2]
CCOc1ccccc1NC(=O)Cn1nnc(C(=O)NCc2cccs2)c1N,61 cells,1.8% (inactive)
CCC1(CC)C(=O)C2=C3C1[C@H](C(=O)OC)C=C(C(=O)OC)C[C@H]3[C@H]1C(=O)N(Cc3ccccc3)C(=O)[C@H]1[C@H]2C (stereo partly drawn),56 cells,4.6% (inactive)
CCCCOc1ccc(C(=O)NCC(=O)OCC(=O)c2c(N)n(C)c(=O)n(C)c2=O)cc1,49 cells,-0.7% (inactive)
O=C(/C(=C/c1cccc(Cl)c1)c1nc2ccccc2[nH]1)c1ccccc1,59 cells,40.5% (active)
Cc1ccc(C(=O)N/C(=C\c2cn(S(=O)(=O)N(C)C)c3ccccc23)C(=O)N2CCCC2)cc1,61 cells,1.6% (inactive)
FC(F)(F)c1cccc(-c2nc(COc3ccc(Cl)cc3Cl)no2)c1,40 cells,-2% (inactive)
CN1/C(=C\C=C2\N=C(c3ccc(F)cc3)OC2=O)C(C)(C)c2ccccc21,59 cells,-1% (inactive)
CCOC(=O)/C(C#N)=C/c1ccc(OCC(=O)Nc2ccccc2)c(OC)c1,80 cells,-4.5% (inactive)
Fc1ccccc1/C=C1\CCCC2=C1Nc1ncnn1C2c1ccccc1F (stereo not drawn),72 cells,58.7% (active)
O=C(N/N=C/c1ccc(Cl)cc1)c1nc2ccc([N+](=O)[O-])cc2c(=O)[nH]1,101 cells,-0.7% (inactive)
CC(=O)N1C(C)c2ccccc2C(C)(C)CC12CCCCC2 (stereo not drawn),51 cells,0.8% (inactive)
CC(=O)N1c2ccc(S(=O)(=O)N3CCC(C(=O)NC4CCCCC4C)CC3)cc2CC1C (stereo not drawn),45 cells,2.5% (inactive)
CC1=CCC2C(=O)N(c3cccc(C(=O)NC(C)c4ccccc4)c3)C(=O)C2C1 (stereo not drawn),86 cells,-1.2% (inactive)
O=C(O)c1cccc(N=NN2CCCCCC2)c1,47 cells,0.2% (inactive)
O=C(CCC1CCN(C(=O)c2cccc(Cl)c2F)CC1)Nc1ccccc1,63 cells,0.6% (inactive)
CC(C)Nc1nnc(SCC(=O)/C=C2\N(C)c3ccccc3C2(C)C)s1,54 cells,0% (inactive)
COC(=O)C1=C(NC(=O)C(C)(C)C)CCS1,55 cells,-0.2% (inactive)
Cc1cccc(NC(=O)C2CCCN(C(=O)NCc3ccccc3)C2)c1C (stereo not drawn),37 cells,0.3% (inactive)
Cc1nnc(SCC(=O)N2c3ccccc3C(C)(c3ccc(Cl)cc3)CC2(C)C)s1 (stereo not drawn),47 cells,8.5% (inactive)
COc1ccc(CNC(=O)CNC(=O)c2sc3ccccc3c2Cl)cc1OC,47 cells,1.7% (inactive)
CNC[C@H](CC1CCCCC1)NC[C@H](NCCC1CCCC1)[C@H](C)O,59 cells,4.7% (inactive)
CN(C)/C=C(/C(=O)c1ccc(F)cc1)S(=O)(=O)c1ccc(F)cc1,51 cells,-0.1% (inactive)
FC(F)(F)Oc1ccc(-c2cn3cccnc3n2)cc1,36 cells,3.1% (inactive)
